Hits are enriched below; roughly 3.7% of the tested compounds scored in any of these assays.
NALP3 yeast inh = blocks the NALP3 inflammasome reconstituted in yeast | Yeast reconstituted NLRP3/ASC/caspase-1, beta-gal luminescence, 24 h | inhibition, % at 10 µM | hit rate 0.39% among 330,000;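 active means inhibition of 50% or more; inactive means inhibition below 50%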
tim23-1 inh = growth inhibitors of tim23-1 mutant yeast | S. cerevisiae tim23-1 growth, BacTiter-Glo luminescence, 24 h | inhibition, % at 20 µM | hit rate 1.3% among 330,000 | AID 463212;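 active means growth inhibition of the mutant yeast at or above 50%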;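 further: temperature-sensitive mutant grown at 25 °C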
TIM10 inh = TIM10 yeast growth inhibition; hit rate 1.4% among 330,000; inhibition, % at 10 µM; AID 463195; S. cerevisiae TIM10 strain growth, BacTiter-Glo luminescence, 24 h;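 active means inhibition of 40% or more at the single tested concentration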;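 further: wild-type TIM10 isogenic control strain grown at permissive 25 °C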
PfHsp90 yeast 2 = growth inhibition of yeast expressing Plasmodium Hsp90. hit rate 0.32% among 310,000. S. cerevisiae expressing PfHsp90, BacTiter-Glo ATP, 48 h; yeast lacking PDR1 and PDR3 efflux regulators. inhibition, % at 9.4 µM. AID 504621;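 active means every replicate shows inhibition above about 80%, whatever the replicate mean, limit read from the data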
tim10-1 inh = growth inhibitors of tim10-1 mutant yeast | S. cerevisiae tim10-1 ts strain growth, BacTiter-Glo, 24 h | hit rate 2.2% among 330,000 | AID 463190 | inhibition, % at 20 µM;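 active means inhibition of at least 40%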;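 further: mutant grown at 25 °C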
tim10-1 confirm = confirmation of tim10-1 mutant yeast growth inhibitors | shares compounds with tim10-1 inh | S. cerevisiae tim10-1 ts strain growth, BacTiter-Glo, 24 h | inhibition, % at 20 µM | hit rate 56% among 7,400 | AID 463213;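 active means inhibition of yeast growth at or above a set limit in either of two repeat tests at 20 µM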;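 further: tim10-1 mutant grown at permissive 25 °C to find synthetic lethal compounds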
Numbers stand for hits; - = inactive; . = no result given.

SMILES	NALP3 yeast inh	tim23-1 inh	TIM10 inh	PfHsp90 yeast 2	tim10-1 inh	tim10-1 confirm
Nc1nonc1-n1nnc(C(=O)N/N=C/c2ccccc2F)c1CN1CCc2ccccc21	-	-	-	-	46.0	-
CC12CCC(=O)N1C(C(=O)Nc1cccc(S(=O)(=O)N3CCCCC3)c1)CS2 (stereo not given)	-	-	-	.	-	.
COc1ccc(-c2csc(NC(CO)c3nc4ccccc4n3CCOCCO)n2)cc1 (stereo not given)	-	-	-	-	-	.
Cc1ccc(NC(=O)CN2C(=O)S/C(=C\c3ccccn3)C2=O)cc1C	-	-	-	-	-	.
CCOC(=O)CSc1nnc(CNC(=O)c2cccs2)n1CCc1ccccc1	-	-	-	-	-	.
Cc1cccc(C)c1NC(=O)C(c1ccc(Cl)cc1Cl)N1CCCCC1 (stereo not given)	-	-	-	-	42	-
Cc1cc(C)c(S(=O)(=O)NCc2cccs2)cc1C	-	-	-	-	-	.
CC1CCN(S(=O)(=O)c2ccc3ccccc3c2)CC1	-	-	-	-	43.8	30.7
Cc1cccc(C)c1OCC(O)Cn1c2ccccc2c2ccccc21 (stereo not given)	-	-	-	.	45	-
CC(C)(C)C(=O)Nc1ccccc1C(=O)Nc1cc(Cl)ccc1Cl	-	-	-	-	43	36
Cc1[nH]c2ccc(F)cc2c1CCN(Cc1ccncc1)C(=S)Nc1ccc(F)cc1	-	-	-	-	42	-
CCN1C(=O)CC(N2CCC(Nc3ccc(OC)cc3)CC2)C1=O (stereo not given)	-	-	-	-	-	.
COc1ccc(OC)c(NC(=O)c2cccc3c2C(=O)N(C2CCCCC2)C3)c1	-	-	-	-	53.8	-
COc1ccc(-c2cc(C3CC3)nc3sc(C#N)c(N)c23)cc1	-	-	-	-	44.3	56.7
N/C(=N\OC(=O)Cc1ccc([N+](=O)[O-])cc1)c1ccc([N+](=O)[O-])cc1	-	-	-	-	-	.
COc1cc2c(cc1Cl)/C(=C\CCN(C)C)c1ccccc1S2	-	-	-	-	40	-
O=C(O)/C=C/c1cn(-c2ccccc2)nc1-c1ccc2c(c1)OCCO2	-	-	-	-	-	.
Cc1ccc(C(=O)Nc2ccc(C(=O)N3CCCCC3C)cc2)cc1 (stereo not given)	-	-	-	-	47	-
Cc1ccccc1Nc1nc(N)nc(COC(=O)c2c(C)noc2C)n1	-	-	-	.	-	.
Cc1cc(C(=O)N2CCN(C(c3ccccc3)c3ccccc3)CC2)no1	-	-	-	-	41	-
CC(CNS(=O)(=O)c1ccc2c(c1)CC(=O)N2C)c1ccccc1 (stereo not given)	-	-	-	-	-	.
COC(=O)c1ccc(OC(=O)CS(=O)c2ccccc2[N+](=O)[O-])cc1 (stereo not given)	-	-	-	-	55	36
COc1ccc(NC(=O)N(CCC(C)C)C(C)c2ccccn2)c(OC)c1 (stereo not given)	-	-	-	-	41	-
COc1cccc(-c2nn3c(-c4cccc(C)c4)nnc3s2)c1	-	-	-	-	44.0	-
CCN(CC)S(=O)(=O)c1ccc(N2CCCC2)c(NS(=O)(=O)c2ccc(F)cc2)c1	-	-	-	-	40.2	-
SMILES	NALP3 yeast inh	tim23-1 inh	TIM10 inh	PfHsp90 yeast 2	tim10-1 inh	tim10-1 confirm
COC(=O)c1ccc(C23CC4(C2)[C@H](CN(CC2CCCCC2)[C@@H]4c2ccccc2)C3c2ccc(Cl)nc2)cc1 (stereo not given in full)	-	-	-	-	-	.
COc1ccc2cc3cc(C(=O)N4CCCC(C)C4)oc3nc2c1 (stereo not given)	-	-	-	-	44.8	-
Cc1cc(C(F)(F)F)n2nc(-c3cnn(C)c3C(F)(F)F)c(Br)c2n1	-	-	-	-	41	-
COc1ccc2sc(-c3ccc(S(C)(=O)=O)cc3)c(C#CCO)c2c1	-	-	-	-	43	41
N/C(=N\OC(=O)c1ccccc1Cl)c1ccccn1	-	-	-	-	-	.
Cc1ccc(-n2cccc2/C=C2\C(=N)N3N=C(C(C)C)SC3=NC2=O)cc1	-	-	-	-	42	-
O=C(CCNc1ccc(Cl)c(C(F)(F)F)c1)c1ccco1	-	-	-	-	43	-
CCOc1ccccc1OCC(=O)Nc1nc2ccccc2[nH]1	-	-	-	-	-	.
CCC1=NN2C(=N)/C(=C\c3cccn3-c3ccc(OC)cc3)C(=O)N=C2S1	-	-	-	-	-	.
CCOc1ccccc1NC(=S)NCCc1ccccc1	-	-	-	-	42	-
CCCCNC(=O)c1cc(-c2ccc3c(c2)OCO3)on1	-	-	-	-	-	.
CNS(=O)(=O)c1cc(-c2nnc(Nc3ccc(CC(N)=O)cc3)c3ccccc23)ccc1C	-	-	-	-	-	.
CCN(C1CCCCC1)S(=O)(=O)c1cc(C)ccc1OC	-	-	-	-	43	-
COC(=O)C1=C(C)NC(=O)/C1=C\c1ccc2c(c1)OCO2	-	-	-	-	42	-
CCN1CCN(C(=O)C23CCC(C)(C(=O)C2Br)C3(C)C)CC1 (stereo not given)	-	-	-	-	-	.
CCN(CC)S(=O)(=O)N1CCN(S(=O)(=O)N2CCOCC2)CC1	-	-	-	-	-	.
COc1ccc(-c2[nH]ncc2N=Nc2ccccc2)cc1	-	-	-	-	58	37
CCCc1[nH]c2ccc(C#N)cc2c1CCC	-	-	-	-	53	33
CC(=O)OCC1OC(OCc2cn(C[C@H]3CC[C@H](Cn4cc(COC5OC(COC(C)=O)C(OC(C)=O)C(OC(C)=O)C5OC(C)=O)nn4)O3)nn2)C(OC(C)=O)C(OC(C)=O)C1OC(C)=O (stereo not given in full)	-	-	-	-	-	.
COc1ccc([N+](=O)[O-])cc1/C=N/Nc1nn[nH]n1	-	-	-	-	-	.
CC(C)NC(=S)N(C)C1(c2ccccc2Cl)CCCCC1=O (stereo not given)	-	-	-	-	-	.
COc1nc(NC(=O)c2ccc(F)cc2)nc(OC)c1-c1ccccc1	-	-	-	-	-	.
O=C(Nc1ccc(N2CCN(C(=O)c3ccc(Cl)cc3)CC2)cc1)c1ccc(Br)o1	-	-	-	-	-	.
CN(C)CCCNC(=O)C[C@H]1C[C@H](C(=O)N2CCOCC2)[C@@]2(C)c3[nH]c4ccc(Cl)cc4c3CCN2C1=O	.	-	-	-	-	.
COc1ccc(C(OC(=O)c2ccco2)C(=O)NC2CCCCC2)cc1OC (stereo not given)	-	-	-	.	45	-
COc1ccc(/C=C/C(=O)c2ccc(OC)cc2OC)c(OC)c1	-	-	-	-	-	.
COc1ccc(Nc2c(-c3ccc(C)cc3)nc3cnccn23)cc1	-	-	-	-	-	.
N#CCc1nn2c(-c3ccccc3)ccnc2c1C#N	-	-	-	-	43.0	-
O=C(O)C1=CC[C@@H](c2ccc(Cl)cc2)N(S(=O)(=O)c2ccc(Cl)cc2)[C@H]1c1cccc(Cl)c1	-	-	-	-	40	-
Cc1ccc(N2CN=C(c3ccccc3)NC2=S)cc1	-	-	-	-	44	-

From PubChem
